Among all 2,100 compounds or so, about 650 (31%) were called active. Another 16% or so got no clear call; they are omitted. The call rests on the fitted dose curve; in most records, active means well fitted inhibition curve with a large enough effect; inconclusive means small, poorly fitted or top-dose-only effect; inactive means flat fitted curve, though single readings scatter. The list shows a part of the results.
test: qHTS for inhibitors of Vif-A3G interactions: Cherry picks; details: HeLa A3G-eYFP + Vif (tagged APOBEC3G with the HIV-1 protein that degrades it), 24 h; Potency: eYFP fluorescence increase; series mostly up to 36.9 µM; activity, negative = fluorescence increase: at the top concentration; further: nearly all actives have a fitted effect of over 80% in size; on activity, negative = fluorescence increase: % of control where 0% means no effect
Method in brief: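 Cherry-picked compounds tested at several concentrations on A3G-eYFP/Vif HeLa cells for 24 hours; loss of Vif-driven degradation read as eYFP fluorescence by cytometric plate imaging, 488 nm excitation, 500-530 nm emission.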
Potency means the concentration at half of the fitted maximal effect.

activity, negative = fluorescence increase, inactive:
Cc1ccc(F)c(S(=O)(=O)NC(=O)C2(C)CCN2C(=O)Cc2ccc(Cl)cc2Cl)c1 (stereo not drawn) 3.77%
CCOC(=O)c1c(CC(C)C)csc1/N=C/C1C(=O)CCCC1=O 2.43% [at 46.1 µM]
Cc1cc2nc(-c3ccc(SCC(=O)Nc4ccc(S(=O)(=O)N5CCCC5)cc4)nc3)[nH]c2cc1C -11% [at 46.1 µM]
CCSc1nccc(-c2nn(-c3ccc(C)cc3)ccc2=O)n1 -4.33%
CCCCOc1ccc(-c2nnn(CC(=O)NCc3ccco3)n2)cc1 -5.01%
COc1cccc(C(=O)Nc2ccc(N3CCCC3)cc2)c1 -6.33%
COC(=O)c1ccccc1NC(=O)C1CC(=O)N(c2ccc(OC)cc2)C1 (stereo not drawn) -1.16%
COc1cc(C2Nc3ccc4ncccc4c3C3=C2C(=O)CCC3)cc(OC)c1O (stereo not drawn) 3%
CC1(C(=O)NCc2ccco2)Cc2c(-c3cccc(C(N)=O)c3)ccnc2O1 (stereo not drawn) -3.61%
COc1ccc(NC(=S)Nc2ncccc2C)c(OC)c1 0.453%
CN(CC(=O)Nc1ccc(Cl)c(C(F)(F)F)c1)C(=O)c1ccc(S(=O)(=O)N2CCOCC2)cc1 -0.993%
O=C1OCC2=C1C(c1ccc3c(c1)OCO3)c1cc3c(cc1O2)OCO3 (stereo not drawn) -11.2%
Cc1cc(C(=O)N/N=C/c2ccc3c(c2)OCO3)c2ccccc2n1 -8.89%
OCCCn1c(C2CCCN2c2nc(-c3ccc(Cl)cc3)cs2)nc2cc(Cl)c(Cl)cc21 (stereo not drawn) -8.45% [at 46.1 µM]
CC(/C=N/NC(=O)c1cc(-c2ccccc2)nc2ccccc12)=C\c1ccco1 -8.64%
CCn1cc2nc(SCC(=O)Nc3ccc(C)cc3C)n(Cc3ccc(C)cc3)c(=O)c2n1 -5.28% [at 46.1 µM]
N#C/C(=C\c1cccnc1)c1nc2ccccc2[nH]1 -5.97%
O=C1/C(=C\c2ccc(O)cc2)SC(=S)N1Cc1ccccc1 8.8% [at 46.1 µM]
Cc1ccc(NC(=S)Nc2ccccn2)c(C)c1 7.06% [at 46.1 µM]
CC(C)CCNC(=O)c1ccc2c(c1)NC(=O)C(CS(=O)(=O)Cc1cccc(Br)c1)N2 (stereo not drawn) 4.76% [at 46.1 µM]
Cc1ccc(C)c(C2NC(=O)c3ccccc3N2)c1 (stereo not drawn) -8.21%
Cc1sc2nc(SCC(=O)N3CCOCC3)[nH]c(=O)c2c1-c1ccccc1 8.43% [at 46.1 µM]
Cc1ccc2c(c1C)NC(=O)CC(c1ccccc1O)=N2 3.28% [at 46.1 µM]
CCS(=O)(=O)N1CCc2cc(C(=O)N3CCN(c4cccc(C(F)(F)F)c4)CC3)ccc21 1.28% [at 46.1 µM]
COc1ccc(OC)c2sc(NC(=O)CCS(=O)(=O)c3ccccc3)nc12 1.26%
COc1cc2ccccc2cc1C(=O)N/N=C/c1cccs1 -8.47%
CCOc1ccccc1C1CC(=O)NC2=C1C(=O)CCC2 (stereo not drawn) -0.477%
COc1ccccc1N1CCN(C(=O)c2cc(=O)c3cc(C)ccc3o2)CC1 -7.42%
CC(C)(C)c1ccc(Oc2ccc(NC(=O)c3ccccc3C(=O)O)cn2)cc1 -6.2%
S=C(Nc1ccccc1)N1CCn2c1nc1ccccc12 -1.43%
C=CCSc1nc2ccccc2n1C(=O)/C=C/c1cc(OC)c(OC)c(OC)c1 2.28%
Cc1ccc(C(=O)c2cc([N+](=O)[O-])ccc2N2CCOCC2)cc1C -7.92%
O=C(Nc1ccc(Cl)cn1)c1cccc(S(=O)(=O)N2CCCCCC2)c1 -4.99%
CNC(=O)C(Sc1nc(C)nc2c1oc1ccccc12)C(C)=O (stereo not drawn) -5.85%
COc1cc(C=C2C(=O)c3ccccc3C2=O)cc(OC)c1OC -7.56% [at 46.1 µM]
O=C(C[n+]1cccc2cccc(O)c21)c1ccc2ccccc2c1 -11% [at 46.1 µM]
Cc1sc2ncnc(SCC(=O)NC(C)(C)C)c2c1C 0.117% [at 46.1 µM]
CC(C)N1CCc2c(sc(NC(=O)c3cc4cc([N+](=O)[O-])ccc4s3)c2C(N)=O)C1 -27.5% [at 46.1 µM]
COC(=O)[C@@]1(Cc2ccccc2)[C@@H]2C(=CC(=O)[C@H]2CC(=O)C(=O)N(C)C)CN1C(=O)c1ccccc1 0.342%
CC(=O)Nc1cccc(-c2ccnc3c2CC(C)(C(=O)Nc2cccc(C(C)=O)c2)O3)c1 (stereo not drawn) -3.63%
Cc1cccc(N2CCN(Cc3cn(C)nc3-c3ccccc3F)CC2)n1 -2.89%
CCCn1nnc(NC(=S)NC(=O)c2ccccc2OC)n1 13.5% [at 46.1 µM]
Cc1ccc(/C=N/NC(=O)c2nc3nc(C)cc(C)n3n2)cc1 11.1% [at 46.1 µM]
Cc1ccc(Cl)cc1NC(=O)Nc1cn(CC(C)C)c(=O)c2ccccc12 0.562% [at 46.1 µM]
O=C(NC(=S)N1CCc2ccccc21)c1ccco1 6.64% [at 46.1 µM]
COc1ccc(-c2cnc3c(c2)CCC3(C#N)C#N)cc1 -12.3%
CN1C(=O)N(C)c2ccc(C=O)c3cccc1c23 0.629% [at 46.1 µM]
COc1ccc(C)cc1Nc1c2c(nc3ccccc13)CCC2 -6.22%
Cc1ccc(NC(=O)C(=Cc2ccc(C(=O)O)cc2)C(=O)Nc2ccc(C)cc2C)c(C)c1 -3.15%
S=c1[nH]cnc2sc(-c3ccccc3)cc12 2.34% [at 46.1 µM]
C[C@]1(O)CC(=O)C=C[C@H]1Nc1ccccc1 3.1%
CC#Cc1cc2c(cc1O)CCC1C2CCC2(C)C(O)CCC12 (stereo not drawn) -0.688%
COc1ccc(CN2C(=O)C(C)Nc3ncnc(N4CCc5ccccc5C4)c32)cc1 (stereo not drawn) 0.817%
Cn1c(=O)c2c(nc(NC3CCCC3)n2C)n(C)c1=O -11.2% [at 46.1 µM]
COc1ccc(-c2nc3cnccn3c2NC2CCCCC2)cc1-c1cccc(Cl)c1 -13.1% [at 46.1 µM]
O=S(=O)(Nc1nc2ccccc2nc1N1CCN(c2ccccc2)CC1)c1ccc(F)cc1 -15.1% [at 46.1 µM]
COc1cccc(CNCCSc2nnnn2C)c1OCc1ccc(F)cc1 2.21% [at 46.1 µM]
CCOc1ccc(NC(=O)N2CC=C(c3c[nH]c4ccccc34)CC2)cc1 -14.2% [at 46.1 µM]
O=C(Nc1ccccc1OC(=O)c1ccccc1)c1ccccc1 -13.5%
CCOc1ccc(C(=O)Nc2cc(-c3nc4ccccc4[nH]3)ccc2Cl)cc1[N+](=O)[O-] -0.225%
O=C(Cc1ccccc1)NCc1ccc(-n2cccc2)cc1 -1.88%
Cn1c(-c2ccccc2)cc2c3no[n+]([O-])c3ccc21 -7.06%
CCN(CC)c1ccc(/C=C2\SC(N)=NC2=O)cc1 -29.5%
COc1cccc(OCc2nc3ncc(Br)cc3[nH]2)c1 -5.34%
COc1ccc(C(=O)Nc2cccc(/C=C/c3nc4ccccc4c(=O)[nH]3)c2)cc1 -4.28%
CN(C)CCN(C(=O)/C=C/c1cccs1)c1nc2c(F)cc(F)cc2s1 -2.76% [at 46.1 µM]
COc1ccccc1NC(=O)Cc1ccc(-c2ccccc2)cc1 5.42% [at 46.1 µM]

Potency, active:
Cn1cc(/C=C2\SC(=S)N(NC(=O)c3cccc(Cl)c3)C2=O)c2ccccc21 3.66 µM
COc1cc(N2CCCC2)c(OC)cc1/C=C1/NC(=S)NC1=O 2.5 µM
Cc1ccc(NC(=O)/C=C/c2ccc([N+](=O)[O-])s2)cc1 7.31 µM
Cc1nc2cc(NC(=O)CSc3nc4c(C)cccc4cc3C#N)ccc2s1 13 µM
CN(C)c1ccc(/C=C2\SC(N3CCCCC3)=NC2=O)cc1 23.1 µM
COc1cc(/C=C(\C#N)c2nc3ccccc3[nH]2)ccc1OCc1ccccc1F 18.4 µM
COc1ccc(/C=C/C=C2\NC(=S)NC2=O)cc1 6.51 µM
C(=Cc1c[nH]c2ccccc12)c1ccc2ccccc2n1 20.6 µM
CN1CCc2c(sc3c2C(=O)NC(c2ccc(-c4ccc(Cl)cc4)o2)N3)C1 (stereo not drawn) 11.6 µM
Cc1ccc(NC(=O)/C=C/c2ccc([N+](=O)[O-])s2)c(C)c1 5.8 µM
Cc1nonc1NC(=O)CSc1nc2c(C)cccc2cc1C#N 18.4 µM
CCCN1C(=O)/C(=C\C=C2\N(CC)c3ccccc3C2(C)C)SC1=S 3.26 µM
Cc1ccc2nc(/C(C#N)=C/c3ccc(-c4ccccc4C(=O)O)o3)[nH]c2c1 3.26 µM
O=[N+]([O-])c1cc(-c2nc(-c3ccccc3)no2)ccc1NCc1ccco1 10.3 µM
CCc1ccc(NC(=O)/C(C#N)=C/c2cc3ccc(C)cc3nc2N2CCOCC2)cc1 14.6 µM
Cc1cc2cc(C#N)c(SCC(=O)Nc3nonc3C)nc2cc1C 14.6 µM
CS(=O)(=O)N1N=C(c2ccccc2)CC1c1ccc2c(c1)OCO2 (stereo not drawn) 14 µM
N#C/C(=C/c1ccc(N2CCOCC2)o1)C(=O)NC1CCCCC1 18.4 µM
Cc1cc(C)c2nccc(/C=C/c3ccc(N(C)C)cc3)c2c1 16.4 µM
Cn1cc(/C=C/c2ccc3ccccc3n2)c2ccccc21 20.6 µM
Nc1nc(-c2cc(O)ccc2[N+](=O)[O-])cc(-c2ccccc2)c1[N+](=O)[O-] 15.8 µM
CN(C)CCCNc1cc(N2CCN(C3CCCCC3)CC2)c2noc3c2c1C(=O)c1ccccc1-3 20.6 µM
CCN1/C(=C/c2cc[n+](C)cc2)C=Cc2cc(C)ccc21 23.1 µM
COc1ccccc1-c1noc(-c2ccc(NCc3ccco3)c([N+](=O)[O-])c2)n1 23.1 µM
CCN1/C(=C/C=C2/SC(=Nc3cccc4ncccc34)N(C)C2=O)Sc2ccccc21 16.4 µM
Cc1ccc(N=C2NC(=O)/C(=C/c3cn(C)c4ccccc34)S2)cc1C 17.7 µM
CC1(C)CCN2CCC(C)(C)c3c(O)ccc1c32 14 µM
CC(=O)Nc1sc2c(c1-c1nc3ccccc3s1)CCN(C(C)C)C2 18.4 µM
CN1/C(=C/C=C(C#N)C#N)C(C)(C)c2ccccc21 18.4 µM
CCN(CC)c1ccc(/C=C/C(=O)c2ccc(Br)cc2)cc1 25.9 µM
Cc1cc2ccccn2c1C(=O)c1ccc([N+](=O)[O-])o1 18.4 µM
COc1ccc2nccc(/C=C/c3ccc(N(C)C)cc3)c2c1 18.4 µM
CC1(C)CC(=O)C(C=Nc2cc(C(=O)c3ccccc3)ccc2N)=C(O)C1 20.6 µM
O=C(C[n+]1cccc2cc(Cl)ccc21)c1ccc2ccccc2c1 23.1 µM
O=S(=O)(Nc1nc2ccccc2nc1N1CCN(c2ccccn2)CC1)c1ccc(Cl)cc1 23.1 µM
COc1ccccc1NS(=O)(=O)c1cc([N+](=O)[O-])ccc1N/N=C/c1sc(N2CCOCC2)nc1-c1ccccc1 2.06 µM
